# Screen size: about 48,000 compounds; about 13,000 (27%) showed an effect of 50% or more. The list shows a part of the results.
# Test system: Wolbachia pipientis
# Assay: Anti-Wolbachia Cell-Based Screen
# Format: functional
# Set-up: scale not given: in the data most compounds retested in dose-response had high values
# Details: 5 µM
row,Structure (SMILES),Percent Effect
1,c1coc(-c2nnc(CN3CCOC(Cn4cccn4)C3)o2)c1 (centres undefined),-1.801%
2,Cc1nnc(C(C)Nc2cccc(COCC(F)(F)C(F)F)c2)o1 (centres undefined),6.562%
3,Cc1ccc(C(=O)N2CCc3ncccc3C2)cc1N1CCNC1=O,0.3953%
4,Cc1nnn2c1COCC(CNC(=O)c1cnoc1C)C2 (centres undefined),-0.1551%
5,O=C1N(CC2CCCCC2)CCCC1(O)CN1CCc2[nH]ncc2C1 (centres undefined),-9.247%
6,CC(C)n1nc(CN2CCCCC2)c2c1CN(C(=O)c1ccno1)C2.O=C(O)C(F)(F)F,85.62%
7,CCOc1cc(CNCc2ncc[nH]2)c(Cl)cc1OC(C)C,-9.365%
8,Cc1nc(-c2cc(C(=O)N3CCN(C)CC3)c3ccccn23)cn1C,1.368%
9,COCCN(CC(C)C)C(=O)c1cccc(Nc2cnccn2)c1,186.1%
10,CCC1(CO)CCCN(Cc2nccn2Cc2ccccc2)C1 (centres undefined),7.742%
11,CN(Cc1cn2c(n1)CN(C1CCOCC1)CC2)Cc1ccco1.O=C(O)C(F)(F)F.O=C(O)C(F)(F)F,4.973%
12,Cn1cc(-c2cnc(N3CCOCC3)nc2)cc1C(=O)O,-1.361%
13,O=C1CN(Cc2nnc(-c3ccc(Br)o3)o2)CCN1,-7.381%
14,CC(Cn1ccnc1)NS(=O)(=O)Cc1ccc(F)cc1 (centres undefined),-3.68%
15,Cc1ccsc1C(=O)N1CCCc2c(c(=O)n(C)n2C)C1,9.7%
16,Cc1cnc(N2C[C@@H]3CN(Cc4ccco4)CCC[C@]3(C(=O)O)C2)nc1.O=C(O)C(F)(F)F,5.679%
17,O=C(CC1CC1)N1Cc2nccn2CC(Cn2ncccc2=O)C1 (centres undefined),90.4%
18,CC(C)c1ccc(OCCNC(=O)c2ccoc2)cc1,6.267%
19,Cc1noc(C)c1CCC(=O)NC(C)c1nnc2n1CCC2 (centres undefined),-11.45%
20,COCCN(C)C[C@@H]1CN(c2nnc(C(C)C)s2)C[C@@H]1CO,6.543%
21,CN(CCc1ccccc1)Cc1cc(C(=O)N2CCSCC2)no1,-17.09%
22,CCO[C@@H]1CO[C@@]2(CCCN(C(=O)COc3ccccc3OC)C2)C1,-3.938%
23,COc1ccc([C@@H]2CN(C(=O)CCC(F)(F)F)C[C@H]2NC(C)=O)cc1,11.36%
24,Cc1cnc(N2CC[C@@H]3CN(CCC(C)C)S(=O)(=O)[C@@H]3CC2)nc1,7.109%
25,CCOc1ccccc1CNC(=O)N1CCC(n2cncn2)CC1,121.4%

row,Structure (SMILES),Percent Effect
1,Cc1cnc(C(=O)N2CCN(C(=O)CC(C)C)[C@@H]3CS(=O)(=O)C[C@@H]32)cn1,-11.52%
2,CNS(=O)(=O)c1cccc(C(C)NCc2ccccc2OC)c1 (centres undefined),-4.064%
3,CCC(C)(C)C(=O)N1C[C@@H]2C[C@@H](c3nnc(C)[nH]3)O[C@@H]2C1,92.76%
4,CC(C)(C)n1nnnc1CN(Cc1ccccc1)Cc1ccc(Cl)cc1,282.7%
5,CCc1nnc(CNc2ccc(CC(=O)N3CCSCC3)cc2)o1,7.337%
6,Cn1cc(CNC[C@H]2Cn3ccnc3CO2)c2ccccc21,-9.127%
7,NC1(C(=O)NCC2CCCN(Cc3ccccc3F)C2)CCCC1 (centres undefined),-12.52%
8,O=C(NCc1nnc2ccccn12)N1CCc2sccc2C1,-3.483%
9,CC(C)(C)NC(=O)[C@@H]1Cc2ccccc2CN1Cc1cccs1,16.75%
10,CCc1ncnc(N2CCOCC2C2CC2)c1F (centres undefined),106.4%
11,Cc1oc(CNC(=O)Cc2ccccc2Cl)cc1C(=O)O,-14.11%
12,CCn1cc2c(n1)CN(S(=O)(=O)c1cn(C)cn1)CC2COC.O=C(O)C(F)(F)F (centres undefined),-7.552%
13,CCc1ccccc1CN1CC[C@@H](NC(=O)c2cccnc2)[C@H](O)C1,-11.05%
14,CNC(=O)C1CC2(CCN(C(=O)c3csnn3)CC2)c2ccccc21 (centres undefined),-5.077%
15,Cc1cc(C(F)(F)F)nc(CCNC(C)Cn2ccnc2)n1 (centres undefined),111.3%
16,CC(C(N)=O)N(C)CCCc1cc(-c2ccc(F)cc2)n(C)n1 (centres undefined),117.2%
17,CC(C)=CCN1CC2(CCN(Cc3c(F)cccc3F)CC2)CC1=O,-3.567%
18,COc1ccc2cc(CN(C)C(C)c3nc(C4CC4)no3)ccc2c1 (centres undefined),6.729%
19,CN(C)CCO[C@H]1CN(Cc2ccco2)[C@@H]2COC[C@H]12.O=C(O)C(F)(F)F.O=C(O)C(F)(F)F,94.89%
20,CCNc1cc2c(nn1)CCN(C(=O)c1ccc3cc[nH]c3c1)C2,0.8681%
21,Cc1ncccc1NC(=O)c1nc2c(n1C)CCN(C(=O)C1CC1)C2,102%
22,CN(Cc1ccc(N(C)C)cc1)C(=O)CS(=O)(=O)c1ccc(Cl)cc1,-13.85%
23,O=c1c2sccc2ncn1CC(O)CN1CCOCC1 (centres undefined),7.822%
24,CC(C)[C@H]1CN(C2Cc3ccccc3C2)C[C@@H]1NS(C)(=O)=O,7.531%
25,COCCN1CCN(CCS(=O)(=O)c2cccc(OC)c2)CC1,2.005%

row,Structure (SMILES),Percent Effect
1,c1ccc2oc(CCCN3CCCC3Cn3cncn3)nc2c1 (centres undefined),-5.809%
2,Cc1nc(C2CCCN(C(=O)c3sccc3C3CC3)C2)no1 (centres undefined),-10.65%
3,Cc1cc(F)ccc1S(=O)(=O)NCc1[nH]ncc1Br,19.22%
4,Cc1noc(C(C)N2CCN(CCn3ccccc3=O)CC2)n1 (centres undefined),1.866%
5,CSCc1ccc(CNC2CCCN(c3ccc(C)nn3)C2)o1 (centres undefined),95.39%
6,COc1cc(F)ccc1C(C(=O)O)N(C)CCN1CCCC1 (centres undefined),-2.761%
7,Cc1ccccc1N1CC2(CCN(c3nncs3)C2)CC1=O (centres undefined),115.5%
8,Cc1cc(Br)ccc1C(=O)N(C)CCNS(C)(=O)=O,-13.91%
9,O=C(CCn1nc(-c2cccs2)oc1=O)Nc1cccc(F)c1,101.8%
10,CCC(=O)N1CCC(Cc2cnc(Nc3cnccn3)cn2)CC1,88.17%
11,COc1ccccc1CC(=O)N1CCC(NCc2cc[nH]c2)CC1,5.746%
12,COC(=O)C(C)(C)NC(=O)c1scnc1Cl,4.833%
13,CCN1CCN(C[C@@H]2CN(c3ncc(Cl)cc3F)C[C@@H]2CO)CC1,3.895%
14,c1ccc(-c2nc(CCNCc3cccnc3)co2)cc1,108.2%
15,Cc1nc2cc(=O)[nH]n2c(C)c1CNC(=O)c1cnn(C(C)(C)C)c1,-22.93%
16,OCC1(O)CCN(Cc2noc(-c3ccccc3)n2)CC1,112.4%
17,COc1ccc(Oc2cccc(C#N)n2)cc1CN1CCCC1,-5.576%
18,O=C(Nc1cccc(-c2cscn2)c1)N1CCC2(CC1)CC(O)CO2 (centres undefined),-8.053%
19,Cc1c(C)n(CC(O)CN2CCCCCC2)c2c(Cl)cccc12 (centres undefined),9.081%
20,CS(=O)(=O)N1CC[C@]2(O)CCN(c3ccnc(N)n3)C[C@@H]2C1,-18.71%
21,COc1cccc(CCC2CCCN(C(=O)c3cnccn3)C2)c1 (centres undefined),-42.01%
22,COc1cccc(C2C3=C(COC3=O)Nc3[nH]nc(C)c32)c1OC (centres undefined),3.331%
23,Cc1cc(C)n(CC2CN(Cc3cscn3)CCO2)n1 (centres undefined),-9.283%
24,CCC(=O)NCC(=O)NC(Cc1ccccc1)c1sccc1C (centres undefined),6.747%
25,COCCN1CCCC1(C)c1nc(C)cc(N)n1 (centres undefined),125.2%

row,Structure (SMILES),Percent Effect
1,CCn1ccnc1CNCC1CCCN1c1cc(NC)ncn1 (centres undefined),-2.475%
2,CC1CN(C)c2ccccc2CN1C(=O)c1ccc[nH]1 (centres undefined),-9.61%
3,Cc1csc(N(C)C(=O)C2CC(=O)N(CCc3ccccc3)C2)n1 (centres undefined),4.812%
4,CCn1nc(C(C)C)cc1C(=O)N1CC(OCc2ccccc2F)C1,-12.74%
5,Cc1cc(C)cc(C(=O)NCCCNc2ncccn2)c1,-23.32%
6,CN1CCCC1c1cc2cccnc2n1Cc1ccc(F)cc1.Cl (centres undefined),120.9%
7,COc1ccc(CNC(=O)NC2CCN(c3ccccc3)C2=O)cc1 (centres undefined),-1.645%
8,O=C(NCCN1CCCCCC1=O)NCc1ccc(Cl)s1,-3.851%
9,CNC(=O)c1cnc2n1CCN(C(=O)Cc1ccccn1)C2,-2.51%
10,O=C(N[C@@H]1CN(Cc2ccc3c(c2)OCO3)[C@@H]2CCCO[C@@H]21)C1CC1,-19.8%
11,Cn1cc(C2CC(=O)NC23CCN(C(=O)C2CC=CC2)CC3)cn1 (centres undefined),98.1%
12,Cc1nc(N2CCOCC2)nc(C)c1NC(=O)Cc1ccc(Cl)cc1,-11.2%
13,CNC(=O)NC(=O)CSc1ccc2c(c1)CCC2,-2.658%
14,Cc1nc(CN2CCN(C3CCOC3)Cc3cccnc32)cs1.O=C(O)C(F)(F)F.O=C(O)C(F)(F)F.O=C(O)C(F)(F)F (centres undefined),-13.84%
15,CCC(NC(=O)NCc1nncn1CC)c1ccc(OC)cc1 (centres undefined),-10.18%
16,CC(=O)NC1CCCN(C(=O)NCc2cccnc2N(C)C)C1 (centres undefined),9.234%
17,CN1C(=O)CC(C(=O)O)C12CCN(Cc1ccc(F)cc1Cl)CC2 (centres undefined),0.7528%
18,O=C(Cc1cccnc1)N1CCCC(n2cncn2)C1 (centres undefined),106.6%
19,OCc1csc(N2CCN(Cc3cccc(F)c3)CC2)n1,-8.687%
20,COc1ccc(C[C@H]2CN(Cc3ccoc3)CC[C@@H]2OC)cc1.O=C(O)C(F)(F)F,76.48%
21,O=C(NCc1nncn1C1CC1)C1(c2cccc(F)c2)CCOCC1,0.3927%
22,CC1c2ncc(CNC(=O)C3CC3)n2CCN1Cc1cccnc1.O=C(O)C(F)(F)F.O=C(O)C(F)(F)F (centres undefined),100.5%
23,CCc1nc(CNc2nc3c(s2)c(C)nn3C)cs1,-39.2%
24,COc1ccc(NC(=O)C2CC2)cc1OCc1cccnc1,-2.646%

# Source: ChEMBL document CHEMBL3988442, “University of Dundee, Small-Polar-MMV Screening Library” (2021)
